# Over roughly 140,000 sequences, “enrichment ratio after two sorts for PhoP signalling” has its median near 0; the highest 2% begin near 11. What follows is part of a selection rich in the highest values, with near analogues and random picks from the rest.
# B1: PhoQ; a variant is named by its letters at X, in order, P23837 (parent)
# chain: MKKLLRLFFPLSLRVRFLLATAAVVLVLSLAYGMVALIGYSVSFDKTTFRLLRGESNLFYTLAKWENNKLHVELPENIDKQSPTMTLIYDENGQLLWAQRDVPWLMKMIQPDWLKSNGFHEIEADVNDTSLLLSGDHSIQQQLQEVREDDDDAEMTHSVAVNVYPATSRMPKLTIVVVDTIPVELKSSYMVWSWFIYVLSANLLLVIPLLWVAAWWSLRPIEALAKEVRELEEHNRELLNPATTRELTSLVRNLNRLLKSERERYDKYRTTLTDLTHSLKTPLXXLQXXLRSLRSEKMSVSDAEPVMLEQISRISQQIGYYLHRASMRGGTLLSRELHPVAPLLDNLTSALNKVYQRKGVNISLDISPEISFVGEQNDFVEVMGNVLDNACKYCLEFVEISARQTDEHLYIVVEDDGPGIPLSKREVIFDRGQRVDTLRPGQGVGLAVAREITEQYEGKIVAGESMLGGARMEVIFGRQHSAPKDE
# Variants of: B1
# Experiment: enrichment ratio after two sorts for PhoP signalling (ratio (wild type AVST 3.29)); higher = more functional
# Settings: with PhoP (E. coli)
row,Variant,enrichment ratio
1,NDFR,2.54
2,FPHA,≤ 0.25
3,HDNY,≤ 0.25
4,QCKR,≤ 0.25
5,LDKY,≤ 0.25
6,YWPF,≤ 0.25
7,DPVE,≤ 0.25
8,NGRY,≤ 0.25
9,ATVN,19.4
10,KCAE,≤ 0.25
11,YTVN,≤ 0.25
12,ACQN,≤ 0.25
13,ACAN,15.5
14,ACAM,30.7
15,ATPN,≤ 0.25
16,ACAE,15.5
17,ACAK,0.412
18,ACAT,0.287
19,ACAV,3.32
20,ACRM,≤ 0.25
21,CLIL,≤ 0.25
22,RMFK,≤ 0.25
23,PFPY,≤ 0.25
24,RDQR,≤ 0.25

row,Variant,enrichment ratio
1,IEIS,≤ 0.25
2,IVGI,≤ 0.25
3,EILP,≤ 0.25
4,ACNM,≤ 0.25
5,ACVM,12.1
6,ACPM,0.39
7,PFDF,≤ 0.25
8,TKVK,≤ 0.25
9,AKVQ,2.82
10,AKVI,5.34
11,TKVG,1.43
12,TKVI,30.1
13,TKVH,12.3
14,KKVQ,≤ 0.25
15,MKVH,≤ 0.25
16,TKVQ,11.7
17,TKVA,18.4
18,HKVI,≤ 0.25
19,HKVH,≤ 0.25
20,RIDW,≤ 0.25
21,SRWP,≤ 0.25
22,PCHL,≤ 0.25
23,IMSS,≤ 0.25
24,RNRM,≤ 0.25

row,Variant,enrichment ratio
1,QWVH,≤ 0.25
2,AEDM,≤ 0.25
3,YQHC,≤ 0.25
4,AKVV,11
5,HKVV,≤ 0.25
6,HKMA,≤ 0.25
7,MEMA,≤ 0.25
8,MKVM,≤ 0.25
9,TKVM,36.7
10,TKVV,16.7
11,AKVM,≤ 0.25
12,TKMA,20.5
13,TEIA,5.22
14,RVAC,≤ 0.25
15,LPRF,≤ 0.25
16,VFWD,≤ 0.25
17,DAPE,≤ 0.25
18,QDDV,≤ 0.25
19,HFGH,≤ 0.25
20,KLGH,≤ 0.25
21,NHSH,≤ 0.25
22,VEGH,≤ 0.25
23,THSH,12.3
24,TLGH,12.5

row,Variant,enrichment ratio
1,THGH,13.1
2,TLGP,≤ 0.25
3,KSGH,≤ 0.25
4,SHSH,0.368
5,TCGP,1.63
6,TCGH,23.5
7,NPCL,≤ 0.25
8,WFFE,≤ 0.25
9,IMHM,≤ 0.25
10,NGPM,≤ 0.25
11,PILN,≤ 0.25
12,REPM,≤ 0.25
13,FADW,≤ 0.25
14,TMTH,9.92
15,TMGH,15.3
16,TMGP,≤ 0.25
17,STKH,≤ 0.25
18,MCYL,13
19,MMGV,≤ 0.25
20,MCGV,13.4
21,MNNL,0.29
22,MLYL,10.2
23,MEYL,3.47
24,TTGM,28.6

row,Variant,enrichment ratio
1,YTGM,≤ 0.25
2,TTGD,0.456
3,MNYL,12
4,MEGV,≤ 0.25
5,KLYL,≤ 0.25
6,DQFA,≤ 0.25
7,KQAS,≤ 0.25
8,PFKG,≤ 0.25
9,NGPW,≤ 0.25
10,AAVK,≤ 0.25
11,TAHM,14.1
12,MCYK,≤ 0.25
13,MCWI,18.3
14,KAHM,≤ 0.25
15,MCVA,≤ 0.25
16,MCDS,≤ 0.25
17,NAHM,≤ 0.25
18,MCCK,≤ 0.25
19,MCWM,16.4
20,MCAY,4.41
21,MCRM,≤ 0.25
22,MCYI,27.7
23,LMRM,≤ 0.25
24,TVRL,0.897

row,Variant,enrichment ratio
1,LALM,8.02
2,FHFV,≤ 0.25
3,EESR,≤ 0.25
4,ICGM,≤ 0.25
5,MAHM,14.7
6,MKAM,≤ 0.25
7,MCAM,12.2
8,TGGM,≤ 0.25
9,KCAM,≤ 0.25
10,ICWM,≤ 0.25
11,THGM,12.3
12,FDHM,≤ 0.25
13,KCGM,≤ 0.25
14,FVHM,≤ 0.25
15,ICAM,17.4
16,GDQT,≤ 0.25
17,TWQT,≤ 0.25
18,IVCI,≤ 0.25
19,MLAM,15.5
20,MAAK,≤ 0.25
21,MCDM,≤ 0.25
22,MKAK,≤ 0.25
23,MLNM,≤ 0.25
24,MNFL,14.1

row,Variant,enrichment ratio
1,MLWM,≤ 0.25
2,MCVM,≤ 0.25
3,MKFL,0.755
4,TNFL,≤ 0.25
5,MCGM,12.2
6,MCAK,21.4
7,KFHC,≤ 0.25
8,RINI,≤ 0.25
9,PWSK,≤ 0.25
10,EKTT,≤ 0.25
11,YVYD,≤ 0.25
12,WNEY,≤ 0.25
13,VGWQ,1.18
14,FPFF,≤ 0.25
15,GAHW,≤ 0.25
16,GIYF,≤ 0.25
17,RKRF,≤ 0.25
18,YTDM,≤ 0.25
19,ITDM,≤ 0.25
20,LNYL,≤ 0.25
21,MCSQ,11.6
22,MQSQ,≤ 0.25
23,LSYL,11.2
24,LTYL,0.587

row,Variant,enrichment ratio
1,NCYL,≤ 0.25
2,TTDM,22.8
3,KCSQ,≤ 0.25
4,KCYL,≤ 0.25
5,TCYL,16.2
6,YSLM,9.22
7,KKFE,≤ 0.25
8,ELTM,≤ 0.25
9,TLNS,6.81
10,EHKW,≤ 0.25
11,HFHT,≤ 0.25
12,QNLL,≤ 0.25
13,NWYY,≤ 0.25
14,IMGQ,≤ 0.25
15,PTPW,≤ 0.25
16,TWNY,≤ 0.25
17,MCHM,16.7
18,MDHM,≤ 0.25
19,KCHM,≤ 0.25
20,YPGL,≤ 0.25
21,SGCV,15.2
22,SGWV,≤ 0.25
23,SGMW,≤ 0.25
24,SGGF,1.06

row,Variant,enrichment ratio
1,SGWN,≤ 0.25
2,SGNL,0.304
3,SGMF,13.3
4,SGMV,14.3
5,SGHF,≤ 0.25
6,SGMN,30.2
7,SGMD,≤ 0.25
8,SGCI,10.3
9,IRYD,≤ 0.25
10,ARIW,≤ 0.25
11,QYQP,≤ 0.25
12,YDYL,≤ 0.25
13,LNRM,≤ 0.25
14,SGMG,0.699
15,SGMS,6.87
16,SGMI,25
17,EIPP,≤ 0.25
18,SLCC,8.22
19,FECC,22.6
20,HPCC,≤ 0.25
21,EECC,≤ 0.25
22,IECC,11.9
23,SPCC,≤ 0.25
24,IPCC,≤ 0.25

row,Variant,enrichment ratio
1,HECC,7.31
2,FSCC,1.27
3,SECC,38
4,FCCC,≤ 0.25
5,TECC,30
6,KYGK,≤ 0.25
7,RDWY,≤ 0.25
8,FLEP,≤ 0.25
9,HSIW,≤ 0.25
10,NECC,≤ 0.25
11,MECC,14.4
12,QECC,≤ 0.25
13,APCG,≤ 0.25
14,HWFW,≤ 0.25
15,QDYL,≤ 0.25
16,KSQC,≤ 0.25
17,NHQC,≤ 0.25
18,VYQC,≤ 0.25
19,NQQC,≤ 0.25
20,TKQC,12.8
21,KAQC,≤ 0.25
22,TSQC,14.5
23,NSQC,≤ 0.25
24,THQC,13.1

row,Variant,enrichment ratio
1,VLQC,≤ 0.25
2,SHQC,≤ 0.25
3,VVQC,12.7
4,FREL,≤ 0.25
5,PHMW,≤ 0.25
6,YKAD,≤ 0.25
7,LFMF,≤ 0.25
8,WKII,≤ 0.25
9,WHFY,≤ 0.25
10,WCRI,≤ 0.25
11,QMTH,≤ 0.25
12,QMGF,6.84
13,QMMI,≤ 0.25
14,QMHI,≤ 0.25
15,QEGE,≤ 0.25
16,QMGE,96.1
17,QMWW,≤ 0.25
18,QMDH,15
19,QMDS,≤ 0.25
20,QMHF,13.5
21,QRNG,≤ 0.25
22,QMNG,38.7
23,DWSK,≤ 0.25
24,GLGH,≤ 0.25

row,Variant,enrichment ratio
1,IMDI,≤ 0.25
2,QSMQ,≤ 0.25
3,VMGY,≤ 0.25
4,NRNH,≤ 0.25
5,TNKN,≤ 0.25
6,QENN,3.33
7,QMWM,≤ 0.25
8,QRNF,≤ 0.25
9,QMWQ,≤ 0.25
10,QMHM,28.3
11,QMPM,≤ 0.25
12,QMHQ,13.4
13,QMNN,12.1
14,QMHP,≤ 0.25
15,QMNF,36
16,QMNI,9.75
17,QMNL,3.36
18,DYPW,≤ 0.25
19,LWVM,≤ 0.25
20,GLWV,≤ 0.25
21,MEAP,≤ 0.25
22,GFED,≤ 0.25
23,ATGH,5.03
24,EKMA,≤ 0.25

row,Variant,enrichment ratio
1,QMHG,13
2,QMTR,≤ 0.25
3,QMVG,≤ 0.25
4,SEGM,6.17
5,SENL,≤ 0.25
6,SEEN,≤ 0.25
7,SLYM,≤ 0.25
8,SEQN,21.6
9,SEYM,19.4
10,ISAH,≤ 0.25
11,GGLK,≤ 0.25
12,HLNC,≤ 0.25
13,DDAI,≤ 0.25
14,QAIL,≤ 0.25
15,FFLL,≤ 0.25
16,FARL,≤ 0.25
17,FAAN,≤ 0.25
18,FALL,16.3
19,MMLL,1.58
20,MALL,16.2

# Reference: a collection of fitness landscapes (doi:10.1126/science.1257360)
